We go through 109 compounds from ChEMBL document CHEMBL4513216, “Probing the Open Global Health Chemical Diversity Library for Multistage-Active Starting Points for Next-Generation Antimalarials” (ACS Infect Dis, 2020).

Hit rate of the full screen: of about 69,000 compounds, about 8,600 (12%) showed an effect of 50% or more. For the sample, strong results were picked, then their nearest neighbours and some compounds at random.

The assay relates to Plasmodium berghei. In words: Screen against P. berghei liver stage (PbLuc), transformed with Luciferase, at 10uM. The format is functional, HepG2. As to conditions: tested at 10 uM.
As to `CCOC1COC2(CCN(Cc3cccc(C)n3)CC2)C1` (centres undefined), the INHIBITION is given as 25.6%.
The same measure for `CC(C)Oc1ccccc1CNC(=O)N(C)C(C)CS(C)(=O)=O` (centres undefined): 33.2%; for `CC(=O)NCC(=O)N1CCOC2(CCCN(c3ccc(C)nn3)C2)C1` (centres undefined): 8.74%.
The same measure for `CNc1ncc(CN(C)c2nc(C3CCCC3)nc3c2cnn3C)cn1`: 24.7%; for `NC(=O)c1cc2c(nc1CCOc1ccc(F)cc1)CCC2`: 31.2%; for `CNC(=O)[C@H]1C[C@@H]2CN(c3cc(OC)ncn3)C[C@@H]2N1C(C)C`: 55.6%.
As for `CN(C(=O)Cc1ccc2c(c1)OCCO2)C1CCCC1`, the figure is -138%.
With `Cc1noc(C2CCC3(CCN(C(=O)c4cnccn4)CC3)O2)n1` (centres undefined), the INHIBITION was -4.32%.
As for `N#Cc1ccccc1N1CCN(CCC(=O)N2CCOCC2)CC1`, the figure is -29.4%.
As for `CN1CCC2(CC1)CN(C(=O)c1onc3ccccc13)CCCN2C`, the figure is 24.2%.
`c1ccc2c(c1)CC(Cc1cc(N3CCCC3)cnn1)CO2` (centres undefined): the INHIBITION is 13%.
As for `CCn1cnnc1CNC(=O)N1CCCCCC1`, the figure is -8.11%; as for `CCOc1ccc(CN2CCN(C(=O)c3cc(C4CC4)[nH]n3)CC2)cc1`, 48.1%; as for `CCn1c(C)cc(C(=O)N2CCC(NC(=O)c3ccc(C)o3)CC2)c1C`, 74%.
As for `COCC1CN(Cc2ccc(OC)cc2)Cc2nn(C)cc21` (centres undefined), the figure is 93.3%; as for `Cc1nn(-c2ccccc2)c2nc(C(C)(C)CN3CCN(C)CC3)[nH]c12`, 8.08%; as for `Cc1ccc(CN2CCN(CC(=O)Nc3ccc4nsnc4c3)CC2)o1`, 46.1%.
In the case of `CN1C(=O)C2(CCN(S(=O)(=O)C3CC3)CC2)c2ccccc21`, the INHIBITION came out at -3.51%.
As for `Cc1cc(CNc2ccnn2C)ccc1-n1cncn1`, the figure is 62.8%.
As for `Cc1cc(C2CCCN(S(=O)(=O)c3cn[nH]c3)C2)ccn1` (centres undefined), the figure is 19.6%; as for `CCS(=O)(=O)N1CCc2ccc(NC(=O)Nc3cccc(SC)c3)cc21`, 88.4%; as for `Cc1nc(CNC(=O)NCC(O)c2ccc(F)cc2)cs1` (centres undefined), 33.8%.
As for `O=C(c1ccno1)N1CC[C@@H]2O[C@@H](COCCN3CCCC3)CC[C@@H]21`, the figure is 28.4%; as for `CC(CNC(=O)c1cc(Cl)ccc1I)N1CCCC1` (centres undefined), 30.5%; as for `NC(=O)N1CCC2(CC1)CN(c1ccsc1)C(=O)CO2`, 54.6%.
As for `NC(=O)C1CNCCN1C(=O)COc1ccccc1` (centres undefined), the INHIBITION is on record as 36%.
The same measure for `Cc1cccc(C)c1OCCCN1CCN(CC2CCCO2)CC1` (centres undefined): 67.1%.
As for `N#Cc1ccc(N2CCCN(c3nccs3)CC2)nc1`, the figure is -28.2%; as for `O=C(c1cccc(F)c1)N1CCN2C[C@H](OCc3cccnc3)C[C@H]2C1`, 17.1%.
As for `CN(C)C(=O)c1ccc(CNc2c(Cl)cccc2C#N)cc1`, the figure is 45.2%.
Consider `Cc1nn(C)c(C)c1CN(C)S(=O)(=O)c1c(C)n[nH]c1C`, for which the INHIBITION came out at 53.5%.
As for `CC(=O)N1CCCC1c1nc(C)cc(-c2ccc(F)cc2)n1` (centres undefined), the figure is 48.4%; as for `CC(C)Oc1ncccc1CNC(=O)N1CCC1`, 54.4%.
As for `CN(C)CCOCc1ncn2c1CN(c1ncc(F)cn1)CCC2`, the figure is 23.3%.
As for `O=C(CCn1ccc2cc(Br)ccc21)NCc1ccc(C(=O)O)cc1`, the figure is 19%; as for `OC1(CN2CCCC2)CCCN(Cc2cnc(-c3ccccc3)nc2)C1` (centres undefined), 45.7%; as for `Cc1ccc(=O)n(CC(=O)N(C)Cc2csc(-c3cccs3)n2)n1`, 5.23%.
For `COc1cccc(F)c1CN1CCC(c2nccc(C)n2)C1` (centres undefined), the INHIBITION turned out to be 1.35%.
As for `CCc1noc(C)c1C(=O)NCC(c1ccc(C)cc1)N(C)C` (centres undefined), the figure is -25.4%; as for `O=C(CN1CCOc2ccccc2C1)NCc1cc2n(n1)CCNC2`, 21.7%; as for `O=C1COC2(CCN(Cc3ccoc3)CC2)CN1`, -0.813%.
As for `Cc1ccc(CCNC(=O)N2CCC(Cc3cnn(C)c3)C2)cn1` (centres undefined), the figure is -3.58%; as for `Cn1ccnc1CN1CCC2(CC1)CN(Cc1cccnc1)C(=O)CO2`, 57.4%; as for `CC1CN(CC2CCCC2)CCN1c1ccc2nncn2n1` (centres undefined), 82.6%.
For `CCCn1nccc1NC(=O)CN1CCCC1Cn1cc(C)cn1` (centres undefined), the INHIBITION was 42.3%.
As for `Cc1ccc(C(=O)NCCCNS(C)(=O)=O)cc1C`, the figure is -43.2%.
The same measure for `CC(=O)NCC(=O)N1CCC2(COCc3c(C)nc(N(C)C)nc32)C1` (centres undefined): -13.2%; for `O=C(CCC1CCCO1)NCCc1ccccn1` (centres undefined): 18.3%.
The same measure for `Cc1noc(C)c1CN(C)CCc1nc(-c2cccc(Cl)c2)no1`: 88.1%; for `Cc1cc(C)n(C2CCCN(C(=O)c3cccc4c3OCO4)C2)n1` (centres undefined): 23.7%.
As for `N[C@@H]1CC[C@H](C(=O)NCCn2cc(Cl)cn2)C1`, the INHIBITION worked out at 60.1%.
As for `CCn1nc(C)c2c1cnn2CCNS(C)(=O)=O`, the figure is 16.8%.
As for `CCN(CC)S(=O)(=O)N1CC[C@H](c2ccccc2)[C@H]2NCCCC[C@H]21`, the figure is 47.2%; as for `COCC(=O)NCc1cccc(Br)c1`, 3.81%.
The same measure for `Cc1ccccc1CN(CCN(C)C)Cc1ccccc1C(=O)O`: 2.18%; for `CC(C)(O)CN1CCC(=O)N(Cc2ccco2)Cc2cc(F)ccc21`: -17.1%.
Regarding `Cc1ccc(-n2cc3[nH]c(=O)n(C(C)C)n3c2=O)cc1`, the INHIBITION is given as 0.266%.
The same measure for `O=C(c1ccnc(C2CCNCC2)c1)N1CCCC(CO)C1` (centres undefined): 23.9%.
The same measure for `CCS(=O)(=O)N1C[C@H]2CN(Cc3cccnc3)C(=O)[C@H]2C1`: -28.2%; for `COCC(=O)N1CCC(C)(c2cc(O)[nH]n2)CC1`: 23.9%; for `N#Cc1cc(NC(=O)c2ccccn2)ccc1N1CCC(O)CC1`: -5.25%.
As for `CC(C)Oc1cccc(CN(C)C(=O)Nc2cccn(C)c2=O)c1`, the figure is -15%; as for `Cc1noc(C)c1CN1C[C@@H](OCc2ccccn2)[C@H]2OCCC[C@H]21`, -14.4%.
Regarding `Cc1ccoc1C(=O)N1Cc2c(CN3CCCCC3)nn(C)c2C1`, the INHIBITION is 3.69%.
The same measure for `CCN(C1CCN(C(=O)c2cccc(Cl)c2)CC1)S(C)(=O)=O`: 50%; for `c1coc(CN2CCC3(CC2)COCCN(CCN2CCCC2)C3)c1`: 0.923%.
As for `CC(=O)Nc1nc(CNc2ccccc2CCC(F)(F)F)cs1`, the figure is 42.6%; as for `CCN(CC)CC(=O)Nc1ccc(-n2ccc(C(N)=O)n2)cc1`, 50.2%.
As for `Cc1csc(N2CCN(Cc3ccccn3)CC2)n1`, the figure is 34.2%; as for `CCN(Cc1ccc2c(c1)OCO2)Cc1nc2c(cnn2C)c(=O)[nH]1`, -6.14%; as for `CC(=O)c1ccc(NC(=O)c2ccc3c(c2)C2(CCCCC2)CN3)cc1`, 64.7%.
`c1ccc(Sc2ccc3c(c2)OCO3)c(CNC2=NCCN2)c1`: the INHIBITION turned out to be 87.1%.
The same measure for `Cc1noc(CNc2ccc(CC(=O)N3CCSCC3)cc2)n1`: 32.5%.
As for `O=C(NCCO)C1CN(c2cncnc2)CCO1` (centres undefined), the figure is 3.91%; as for `N[C@H]1CN(C(=O)CCC(F)(F)F)C[C@@H]1c1ccccc1`, 36.5%.
As for `CC(NC(=O)c1cccs1)C(=O)NCc1cccnc1N1CCCCC1` (centres undefined), the figure is 2.26%; as for `CCn1ncc(CN2CCCC(n3c(=O)oc4ccccc43)C2)c1C` (centres undefined), 4.7%.
For `COCC(=O)N1CCC(c2noc3nc(C)cc(C(F)(F)F)c23)CC1`, the INHIBITION is reported as 15.4%.
`CC(C)c1ncc2c(n1)CN(Cc1nc(-c3cccs3)no1)CC2`: the INHIBITION is reported as 65.1%.
As for `CN(Cc1cc2c(cc1OC(F)F)OCO2)Cc1nccn1C`, the figure is 43.6%; as for `CC(=O)N1CCC(C(=O)c2cc(C)cnc2N)CC1`, 39.2%.
Consider `Cc1ccn(-c2ccccc2NCc2ncc[nH]2)n1`, for which the INHIBITION was 7.9%.
The same measure for `Cc1noc(C)c1C(=O)N1C[C@@H]2C[C@@H](c3ccncn3)O[C@@H]2C1`: -10.9%; for `O=C(c1cncnc1)N1C[C@@H]2CC[C@H](Oc3cccc(F)c3)[C@@H]2C1`: 5.11%; for `O=S(=O)(CC1CCOCC1)NCc1ccnc(O)c1`: 2.82%.
For the compound `CCc1nnc(CN2CCC(c3nc4cc(Cl)ccc4o3)CC2)o1`, the INHIBITION was determined as 33.8%.
The same measure for `Cc1cc(CNC(=O)Cc2cccs2)ccc1S(C)(=O)=O`: -3.68%; for `Cc1cnn(CC2CCCN2Cc2noc(CC(C)C)n2)c1` (centres undefined): 17.4%; for `Cc1cc(C)n(CC2CCCN2C(=O)Cc2c(C)nc(C)[nH]c2=O)n1` (centres undefined): 2.3%.
The same measure for `Nc1ncc(-c2ccc(Cl)cc2)c(C2CCCNC2)n1` (centres undefined): 31.6%.
The same measure for `Cc1noc(C)c1-c1n[nH]c2c1CN(S(=O)(=O)c1cccs1)CC2`: 61.8%; for `CC(C)c1n[nH]c(C2CN(C(=O)COc3ccc(F)cc3)CCO2)n1` (centres undefined): 8.41%; for `O=C(NCc1nnc2n1CCCC2)c1cn(-c2ccccc2)nn1`: 36.4%.
In the case of `Cc1ccsc1-c1nc(CN(C)Cc2noc(C(C)C)n2)c(C)o1`, the INHIBITION is 30%.
With `NC(=O)N1Cc2nccn2CC(Cn2ncccc2=O)C1` (centres undefined), the INHIBITION is recorded as 61.9%.
As for `CCN(CC)C(=O)[C@@H]1C[C@@H](n2cc(-c3ccccn3)nn2)CN1`, the figure is 85.4%.
As for `Cc1ncnc2c1CCN(C(=O)Cc1ccccn1)CC2`, the figure is 14.1%; as for `CS(=O)(=O)NC(=O)c1ccn(-c2ccc(Cl)c(Cl)c2)n1`, -43.9%; as for `Cc1cc(C2CCCN2Cc2nc3c(cnn3C)c(=O)[nH]2)on1` (centres undefined), 27.6%.
As for `CNc1cc2c(nn1)CCN(C(=O)c1ccc3c(c1)CCC3)C2`, the figure is 27.4%; as for `Cc1cnn(C2CCCN(C(=O)c3ccc(-n4cnnn4)cc3)C2)c1` (centres undefined), 47.4%.
Take `O=S(=O)(c1cccs1)N1Cc2nc(CN3CCCCC3)oc2C1`: the INHIBITION came out at 19.5%.
The same measure for `N#Cc1ccc(NCC(O)c2ccco2)c(C(F)(F)F)c1` (centres undefined): 25.7%.
As for `O=C(O)C1(Cc2ccccc2Cl)CCN(c2ncccc2F)CC1`, the figure is 43.5%; as for `C=Cn1ncc(CN2C[C@@H]3C[C@@H](O)CN3C[C@H]2Cc2ccccc2)c1C`, 13%; as for `Cc1csc2c(N3CCC(NCCc4ccnn4C)CC3)ncnc12`, 53.6%.
The same measure for `CNC(=O)CCN(C)CC1(c2ccc(Br)cc2)CC1`: -0.532%; for `O=S1(=O)NCC2(CCCN(Cc3cccnc3)C2)Oc2ncccc21` (centres undefined): 40.8%.
`O=C(NCc1cc[nH]n1)N1CCCC(N2CCCC2)C1` (centres undefined): the INHIBITION was determined as 16.9%.
